Compound activity deposited in PubChem BioAssay by ICCB-Longwood Screening Facility, Harvard Medical School.
Sa growth inh: S. aureus growth inhibition. S. aureus RN4220 growth, OD600, 20 h, 42 °C; stronger effect = lower value. relative growth, % (test concentration not listed). hit rate 0.53% among 170,000. AID 720641;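 active = relative growth at most 50% at the other temperature and 20+ points below 30 °C, or under 10% at both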
S aureus helic: blocks Staphylococcus aureus DNA helicase. purified S. aureus helicase, fluorescence unwinding assay. hit rate 0.05% among 120,000. inhibition, % (test concentration not listed); in the data active = inhibition above about 25%, passing the limit was not always enough;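 note: 0% = mean of negative control wells and 100% = mean of positive control wells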
HCMV UL50-53 inh: disrupts HCMV UL50-UL53 complex binding | HTRF UL50-UL53 interaction, normalized percent inhibition | inhibition, % (test concentration not listed) | hit rate 0.15% among 190,000 | AID 1918969; in the data active = inhibition above about 27%, passing the limit was not always enough
* marks the source's active call; other numbers are inactive results; nt = no result shown. The full list was thinned out, with hits kept by preference.

SMILES | Sa growth inh | S aureus helic | HCMV UL50-53 inh
Cc1ccc(C)c(C(=O)N2CCC(c3nc4c(nnn4Cc4ccccc4)c(=O)[nH]3)CC2)c1 | 3.7* | nt | 10
COc1ccc(-c2cn3c(n2)CCC3)cc1 | 97 | -14 | 19
N#CCOc1nc(OCC#N)nc(OCC#N)n1 | 28* | -9 | 25
CCN(CC)c1nc(N)c2c(N)nc3c(c2c1C#N)C(=O)CN3Cc1ccccc1 | 104 | -14 | 5
CCOC(=O)c1sc(SC#N)c(C(=O)OCC)c1C | 70 | -19 | -7
NNc1nnc(-c2ccccc2)c(-c2ccccc2)n1 | 31 | 23 | -42
CN(C)CCCNCc1cccn1C | 107 | 13 | 33*
Fc1ccc(CNc2ccc(Cl)nn2)cc1 | nt | nt | -28
C=CCn1c(NC(=O)COc2ccccc2)nc2ccccc21 | 71 | 7 | 14
CCCn1c(/N=C/c2ccccc2Cl)nc2ccccc21 | 80 | -23 | 13
CN(C)CCCNCc1ccco1 | 101 | 5 | -9
O=C1c2ccccc2-[n+]2ccc3c([nH]c4ccccc43)c21 | nt | nt | 61*
CCOc1cc(C=C2C(=O)NC(=S)NC2=O)ccc1OCCOc1ccc(C)c(C)c1 | nt | nt | -9
CCN(C(=O)CSc1nnc(CSc2nc3ccccc3s2)n1C)C1CCCCC1 | 95 | 4 | -30
CCOC(=O)Cn1c(=O)c2c(nc3n2CC(C)CN3c2cc(C)cc(C)c2)n(C)c1=O (stereo unspecified) | nt | nt | -28
CC(C)(C)C1CCc2nc(NC(=O)c3cccc(Cl)c3)sc2C1 (stereo unspecified) | 13* | nt | -3
COC(=O)c1ccc(N=C2SC(C(=O)Nc3cccc(Cl)c3)CC(=O)N2C)cc1 (stereo unspecified) | nt | nt | -18
Cn1ccnc1SCC(=O)NC1CCCc2ccccc21 (stereo unspecified) | 106 | 7 | -14
Cc1cc(C)cc(Nc2cc(C)nc(-n3nc(C)cc3C)n2)c1 | -0.7* | 12 | -4
Cc1ccc(C2(O)C(=O)c3ccccc3C2=O)c(O)c1C | 109 | nt | -1
Cc1ccc2c(=O)c(C(=O)c3ccccc3)cn(CC(=O)Nc3ccc(C)c(F)c3)c2n1 | nt | nt | 72*
O=C(CCN1C(=O)c2ccccc2C1=O)OCc1ccco1 | 74 | 33 | -69
O=S(=O)(N=C1SCCS1)c1ccccc1 | nt | -12 | -11
O=C(CC(SC1CCCCC1)C(=O)O)c1ccc(Br)cc1 (stereo unspecified) | 131 | 5 | 5
Cc1nc(-c2cccc(NC(=O)/C=C\C(=O)O)c2)cs1 | nt | 6 | 3
SMILES | Sa growth inh | S aureus helic | HCMV UL50-53 inh
COc1cc(/C=C2\C(=O)N(c3ccc(S(N)(=O)=O)cc3)N=C2C)cc(Br)c1OCc1ccccc1 | nt | nt | 46*
CCc1ccccc1-n1c(=O)oc2ccc(Cl)cc2c1=O | -0.8* | -17 | -27
C=Cc1c(C)c2cc3[nH]c(cc4nc(cc5nc(cc1[nH]2)C(C)=C5CCC(=O)O)C(CCC(=O)O)=C4C)c(C)c3C=C | nt | nt | 86*
CC(C)(C)C1CCc2nc(NC(=O)c3ccc([N+](=O)[O-])cc3)sc2C1 (stereo unspecified) | 95 | nt | 0
O=C1c2ccccc2OCC1c1ccccc1 (stereo unspecified) | 90 | nt | -16
CCc1cc2c(=O)n(Cc3ccccc3)c(SCc3c(C)noc3C)nc2s1 | 75 | -8 | -26
CCOC(=O)c1oc2ccccc2c1CO | -0.7* | 10 | nt
COc1ccc(C(=O)Nc2c(O)c3ccccc3oc2=O)cc1OC | 98 | -3 | 2
O=C(c1cccc(Cl)c1)N1CCC(c2nc3c(nnn3Cc3ccc(F)cc3F)c(=O)[nH]2)CC1 | 0.2* | nt | 5
CCCN1CCN(CCCNC(=O)c2cc3c(-c4ccc(OC)c(OC)c4)nn(C)c3s2)CC1 | 131 | 50* | 3
COc1cc2c(cc1NC(=O)C(C)Sc1nnc(-c3cccs3)n1CC1CCCO1)oc1ccccc12 (stereo unspecified) | 111 | -14 | -14
Cc1cccc(N2C(=O)CSC(C)C2=O)c1 (stereo unspecified) | nt | nt | -10
Nc1cc(C(F)(F)F)c[nH]c1=O | 97 | 14 | -38
CNC(=O)c1ccccc1NS(=O)(=O)c1ccc(Br)cc1 | 118 | 8 | -22
CN[C@H](CC(C)C)C(=O)N[C@H]1C(=O)N[C@@H](CC(N)=O)C(=O)N[C@H]2C(=O)N[C@H]3C(=O)N[C@H](C(=O)N[C@H](C(=O)O)c4cc(O)cc(O)c4-c4cc3ccc4O)[C@H](O)c3ccc(c(Cl)c3)Oc3cc2cc(c3O[C@@H]2OC(CO)[C@@H](O)[C@H](O)[C@H]2O[C@H]2C[C@](C)(N)[C@H](O)[C@H](C)O2)Oc2ccc(cc2Cl)[C@H]1O (stereo partly specified) | nt | nt | -16
O=C(Nc1ccccc1)Nc1nnc(C(F)(F)F)s1 | 1.1* | nt | -19
Cc1cc2c(ccc3nonc32)nn1 | 91 | 21 | -163
Nc1cccc(-c2ncon2)c1 | 162 | nt | 83*
CCCn1cnc2cc(NCc3ccc(Cl)cc3Cl)ccc21 | 0.5* | 3 | nt
Cc1ccc(C(=O)N2CCc3cc4ccc(C)cc4nc32)cc1 | nt | nt | 0
C=CCSc1nc2sc3c(c2c(=O)[nH]1)CCc1ccccc1-3 | nt | nt | 2
CC(C)CN(CC(C)C)Cn1nc(-c2ccc3c(c2)OCO3)oc1=S | 70 | -11 | -10
CCSc1nnc(NC(=O)c2cccc(C(F)(F)F)c2)s1 | nt | 19 | -15
N#Cc1ccc2c(c1)nc1c3ccc4c5c(ccc(c(=O)n21)c53)C(=O)NC4=O | 0.9* | 5 | -54
COc1nccnc1-c1cccc(-n2cccn2)c1 | nt | nt | -19
SMILES | Sa growth inh | S aureus helic | HCMV UL50-53 inh
CCCC1CC(C(=O)NC(C(C)Cl)C2OC(SC)C(O)C(O)C2O)N(C)C1 (stereo unspecified) | nt | nt | -7
Oc1ccccc1CNc1ccc2c(c1)ncn2C1CCCCC1 | 109 | 6 | -10
CN(Cc1nnc(-c2ccccc2)o1)C(=O)c1ccc(F)cc1 | 93 | 5 | -38
Cc1nc(C)c(C(=O)Nc2cccc(Cl)c2)s1 | nt | nt | -3
Cn1nc(C(C)(C)C)cc1NC(=O)Nc1ccc(Cl)cc1 | nt | nt | -10
COc1ccccc1N1CCN(Cc2cccc3ccccc23)CC1 | 91 | nt | -16
N#C/C(=N\Nc1ccc(F)cc1)C(=O)NCC1CCCO1 (stereo unspecified) | 93 | -15 | -57
CCS(=O)(=O)c1ncc(Cl)c(C(=O)Nc2ccc(Cl)cc2)n1 | 1.8* | -5 | -23
Cc1cc(C(=O)OCC(N)=O)c2ccccc2n1 | 98 | -4 | -36
FC(F)(F)c1ccc2nc(SCc3ccc(Br)cc3)[nH]c2c1 | 6.8* | nt | 9
O=S(=O)(Nc1ccc2oc3c(c2c1)CCCC3)c1ccc(F)cc1 | 39* | 0 | -1
COc1ccc(NC(=O)Cn2nc3c(Sc4ccccc4)nc4ccccc4n3c2=O)cc1OC | nt | nt | -21
CC(=O)NC1=CC(=O)c2nonc2C1=O | -0.7* | 19 | 86*
Cc1nc2c(C(=O)NCc3ccccc3)c[nH]n2c(=O)c1Cc1ccccc1Cl | 0.7* | nt | nt
Cc1ccc(C)c(CNc2ccc3[nH]ncc3c2)c1 | 19 | 3 | -35
